Experimental data: PubChem BioAssay AID540308 (The Scripps Research Institute Molecular Screening Center, 2011)
Hit rate of the full screen: of about 360,000 compounds, about 3,500 (0.97%) were called active.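 How the source made its calls: active means activation above a per-plate cutoff, the mean activation of sample wells on that plate plus 3 SD (cut at about 8% in these data); inactive means the rest.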 What follows is part of a selection rich in actives, with near analogues and random picks from the rest.

These compounds were tested against Melanocortin receptor 4 (Homo sapiens) (UniProt P32245) (assay: activators of MC4R beta-arrestin recruitment – cell-based, luminescence, agonist arm of biased-ligand search, primary screen (AID 540308)). Conditions: U2OS MC4R beta-arrestin complementation, at 8.9 µM, active compounds read high, percent of melanotan II response, DMSO zero.
Sequence of Melanocortin receptor 4 (Homo sapiens) (P32245 whole entry, looked up): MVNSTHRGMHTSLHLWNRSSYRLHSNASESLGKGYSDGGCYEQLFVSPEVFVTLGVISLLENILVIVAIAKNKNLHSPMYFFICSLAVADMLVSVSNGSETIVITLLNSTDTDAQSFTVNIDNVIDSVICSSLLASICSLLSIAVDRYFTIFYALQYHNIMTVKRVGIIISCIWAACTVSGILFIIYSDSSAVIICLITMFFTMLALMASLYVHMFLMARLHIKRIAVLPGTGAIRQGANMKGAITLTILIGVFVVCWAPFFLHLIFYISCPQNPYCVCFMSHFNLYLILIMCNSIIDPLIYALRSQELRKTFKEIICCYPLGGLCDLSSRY
For COc1cc(NC(=O)c2ccc3c(c2)OCO3)ccc1NC(=O)c1cccs1, the activation was -0.83% (inactive).
CC1(C(=O)NS(=O)(=O)c2cccc(OC(F)F)c2)CCN1C(=O)COc1ccc(Cl)cc1 (stereo unspecified) was tested, and the activation was -1.09% (inactive).
For COc1ccc(OCC(=O)Nc2ccc(N3CCC(C)CC3)cc2)cc1, the activation was 10.2% (active).
CC(Oc1ccc(Br)cc1)C(=O)NCC(c1ccco1)N1CCCCC1 (stereo unspecified) was tested, and the activation was 0.14% (inactive).
With Cc1ccc(COc2ccc(C(=O)NN)cc2)cc1 the activation was 6.84% (inactive).
With Cc1cccc2sc(N(CCCN(C)C)C(=O)CCS(=O)(=O)c3ccccc3)nc12 the activation was -2.28% (inactive).
CC1(C(=O)NS(=O)(=O)c2cccc(OC(F)F)c2)CCN1C(=O)C1CC1 (stereo unspecified) was tested, and the activation was -1.02% (inactive).
With COc1ccc(Cl)cc1-n1c(C)cc(C(=O)OCC(=O)N2CC(=O)Nc3ccccc32)c1C the activation was 15.3% (active).
CC(C)Oc1c(Br)cc(Br)cc1/C=N/NC(N)=S was tested, and the activation was 22.7% (active).
For CN(C(=O)CCN1C(=O)/C(=C/c2ccccc2F)SC1=S)C1CCS(=O)(=O)C1 (stereo unspecified), the activation was -1.67% (inactive).
For COc1cccc(-c2cnc3c(NC(C)=O)cc(-c4cc(F)ccc4OC)cn23)c1, the activation was 29.8% (active).
In the case of CCCc1c(C)nc2c(Br)cccc2c1Cl, the activation is reported as 0.46% (inactive).
For COc1ccc(S(=O)(=O)NC(=O)C2(C)CCN2C(=O)COc2ccc(Cl)cc2)cc1 (stereo unspecified), the activation was -1.47% (inactive).
In the case of O=C(COc1ccc(/C=N/NC(=O)c2ccc(O)cc2)cc1)Nc1ccc([N+](=O)[O-])cc1, the activation is reported as 2.23% (inactive).
In the case of COC(=O)c1cc(OCC(=O)NC2CCCc3ccccc32)cc(C(=O)OC)c1 (stereo unspecified), the activation is reported as -1.2% (inactive).
For COC(=O)c1c(C)[nH]c(C(=O)NCCc2ccc(S(N)(=O)=O)cc2)c1C, the activation was 0.27% (inactive).
CCCOc1ccc(F)cc1-c1cc(C(=O)Nc2ccc(F)cc2)[nH]n1 was tested, and the activation was 0.53% (inactive).
With COCCCNc1ccn2nc(-c3ccc(CC(C)C)cc3)cc2n1 the activation was 1.85% (inactive).
For COc1ccc(OC)c(NC(=O)C2(C)CCN2C(=O)Cc2ccccc2)c1 (stereo unspecified), the activation was -0.64% (inactive).
With CCc1nnc(NC(=O)CSCc2cc(=O)n3cc(C)sc3n2)s1 the activation was -1.4% (inactive).
With CS(=O)(=O)c1cccc(-c2ccc3nncn3c2)c1 the activation was 0.6% (inactive).
With CC(=O)c1ccc(NC(=O)c2sc3nc4n(c(=O)c3c2C)CCCCC4)cc1 the activation was -2.88% (inactive).
In the case of CCCNC(=O)C1(C)CCN(C(=O)c2ccccc2OC(F)(F)F)C1 (stereo unspecified), the activation is reported as 0.4% (inactive).
For COc1ccc(NC(=O)c2cc(-c3cc(OC)c(OC)c(OC)c3)nc3ccccc23)c(OC)c1, the activation was 1.47% (inactive).
COc1ccc(C(=O)N2CCCCC2c2cc(C(=O)Nc3ccccc3)no2)cc1 (stereo unspecified) was tested, and the activation was -1.46% (inactive).
With Cc1ccccc1S(=O)(=O)NC(=O)C1(C)CCN1C(=O)C1(c2ccccc2)CCCC1 (stereo unspecified) the activation was -0.26% (inactive).
In the case of CCc1nc2c(OCCOc3ccccc3)cccn2c1N(C)C(=O)c1cccs1, the activation is reported as 0.14% (inactive).
In the case of CCc1nc2ccc(C(=O)N3CCN(S(=O)(=O)CC)CC3)cn2c1N(C=O)CCC(C)C, the activation is reported as -1.41% (inactive).
In the case of Oc1ccccc1N1CCN(c2ncnc3sc(-c4ccccc4)cc23)CC1, the activation is reported as 14.4% (active).
In the case of O=C(NCc1ccc(F)cc1)c1cc(C2CCCCN2C(=O)c2cccs2)on1 (stereo unspecified), the activation is reported as -0.1% (inactive).
For Cc1ccsc1/C=N/Nc1ccc(Cl)nn1, the activation was 12.3% (active).
NC(Cc1ccccc1)c1csc(Nc2cc(Oc3ccccc3)ncn2)n1 (stereo unspecified) was tested, and the activation was 4.18% (inactive).
For COc1cc(NC(=O)c2cc(-c3ccc(F)cc3OC(C)C)n[nH]2)cc(OC)c1OC, the activation was 3.09% (inactive).
CC(C)CNS(=O)(=O)c1ccc(CCC(=O)NCc2ccc(Cl)cc2)cc1 was tested, and the activation was 0.27% (inactive).
Clc1ccc(Nc2ncnc3c2nnn3Cc2ccccc2)cc1 was tested, and the activation was 19.9% (active).
For CCc1cc2c(N3CCN(c4nnc(CC)s4)CC3)ncnc2s1, the activation was 1% (inactive).
In the case of CCCCN(C=O)c1c(CC)nc2c(OCc3ccccc3C(=O)OC)cccn12, the activation is reported as 0.49% (inactive).
In the case of CC=CCn1c(SCCCc2ccccc2)nc2c1c(=O)[nH]c(=O)n2C, the activation is reported as 1.64% (inactive).
O=C(c1cc(C2CCCCN2S(=O)(=O)c2ccccc2)on1)N1CCOCC1 (stereo unspecified) was tested, and the activation was 0.01% (inactive).
COc1ccc(C(C)(O)c2nc(-c3cc(F)cc(F)c3)cs2)cc1 (stereo unspecified) was tested, and the activation was 3.01% (inactive).
In the case of Cc1ccc(NC(=O)O/N=C/c2cccc([N+](=O)[O-])c2)cc1, the activation is reported as -5.02% (inactive).
For OC[C@@H]1CN(Cc2ccc3c(c2)OCO3)C[C@H](n2cnc3c(NCc4ccco4)ncnc32)O1, the activation was 0.72% (inactive).
With O=C(Cn1nnc(-c2ccccc2)n1)N/N=C/c1ccc(-c2ccc(Cl)cc2)o1 the activation was 9.43% (active).
CCc1nc2c(OCc3ccccc3)cccn2c1N(C)C(=O)c1ccco1 was tested, and the activation was -0.58% (inactive).
With C=CCn1c(SCCOc2ccc(OC)cc2)nnc1C(NC(=O)c1ccc(OC)cc1)C(C)C (stereo unspecified) the activation was 2.5% (inactive).
With Cc1ccc(-c2cnc(C(O)c3cccc(C)c3C)[nH]2)cc1 (stereo unspecified) the activation was -0.77% (inactive).
With CN(C)CCCN(C(=O)c1ccc(S(=O)(=O)N2CCCCCC2)cc1)c1nc2ccc(Br)cc2s1 the activation was 9.74% (active).
CCCNC(=O)C1(C)CCN(Cc2csc(-c3ccc(Cl)cc3)n2)C1 (stereo unspecified) was tested, and the activation was -0.8% (inactive).
With O=C(Nc1nnc(COc2ccccc2)s1)Nc1ccccc1F the activation was -0.21% (inactive).
Cc1ccc(NC(=O)Nc2cc(-c3ccccc3)nn2C)cc1Cl was tested, and the activation was -0.42% (inactive).
For CCCNS(=O)(=O)c1ccc2c(c1)CCCN2C(C)=O, the activation was -3.18% (inactive).
For COc1ccc(Cl)cc1-c1cc(C(=O)Nc2cc(OC)c(OC)c(OC)c2)[nH]n1, the activation was 3.58% (inactive).
For CCCCN1CC(C)(C)[C@H](CC(=O)Nc2ccc(Br)cc2)C1=O, the activation was 14.2% (active).
COc1ccc(NC(=O)C2(C)Cc3c(-c4cccc(NC(C)=O)c4)ccnc3O2)cc1 (stereo unspecified) was tested, and the activation was -0.48% (inactive).
For Cc1cccc(C)c1OC(=O)CSc1nnc(-c2ccccc2)o1, the activation was 15.5% (active).
With O=C(NCc1ccccc1Cl)c1csc([C@@H]2O[C@H](CO)[C@@H](O)[C@H]2O)n1 the activation was -0.25% (inactive).
For O=C(COc1ccc2c(c1)CCC2)N1CCN(c2ccc(F)cc2)CC1, the activation was 0.92% (inactive).
With CCn1c(CNC(=O)c2ccco2)nnc1SCC(=O)Nc1cccc(F)c1 the activation was 2.05% (inactive).
For N#CC(=C1SC=CS1)c1nc(-c2ccccc2)cs1, the activation was 30.3% (active).
COc1cccc(-c2cnc3c(NC(C)=O)cc(-c4cccc(NC(C)=O)c4)cn23)c1 was tested, and the activation was 7.42% (inactive).
O=C(NCCc1ccc(Cl)cc1Cl)c1cc([N+](=O)[O-])c[nH]c1=O was tested, and the activation was -2.62% (inactive).
Cc1ccc(C)c(N2CCN(C(=O)CCCCCn3c(=S)[nH]c4ccc(N5CCOCC5)cc4c3=O)CC2)c1 was tested, and the activation was -2.66% (inactive).
With COC(=O)c1ccccc1NC(=O)CSc1nnnn1C the activation was -1.06% (inactive).
CC1(C(=O)O)CCN1C(=O)/C=C/c1ccccc1 (stereo unspecified) was tested, and the activation was 0.27% (inactive).
In the case of COc1ccc2sc(-c3ccc(S(C)(=O)=O)cc3)c(C#Cc3cncn3C)c2c1, the activation is reported as 35.2% (active).
With CCC(=O)N1CCCC1(C)C(=O)Nc1ccc2c(c1)CCN2C(C)=O (stereo unspecified) the activation was -1.65% (inactive).
In the case of CCc1nc2c(OCC(N)=O)cccn2c1N(C)C(=O)c1ccc(OC)cc1, the activation is reported as -1.44% (inactive).
With O=C(NC(c1ccc(-c2ccccc2)cc1)c1cnccn1)C1CCN(CCOc2ccc(Cl)cc2Cl)CC1 (stereo unspecified) the activation was 18% (active).
With COc1ccc(NC(=O)C2Cc3c(-c4ccc(Cl)cc4)ccnc3O2)cc1 (stereo unspecified) the activation was 2.27% (inactive).
COc1ccccc1NC(=O)Nc1nc(CC(=O)Nc2ccccc2F)cs1 was tested, and the activation was -1.3% (inactive).
COc1ccc(C(NC(=O)C2CCN(CCCc3ccccc3)CC2)c2cccs2)cc1 (stereo unspecified) was tested, and the activation was 0.65% (inactive).
In the case of Cc1nn(C)c(C(=O)NNC(=S)NC2CCCCC2)c1Cl, the activation is reported as -2.05% (inactive).
With Fc1ccccc1/C=N/Nc1cc(N2CCCCC2)ncn1 the activation was 12.1% (active).
In the case of COc1ccc(-c2sc3ccc(OC)cc3c2C#Cc2ccccn2)cc1, the activation is reported as -2.74% (inactive).
Cc1cccnc1C(NC(=O)C1CCN(Cc2ccc(Cl)c(Cl)c2)CC1)c1ccc(Cl)cc1 (stereo unspecified) was tested, and the activation was -0.01% (inactive).
With CC(C)NC(=O)CCCn1c(=S)[nH]c2cc3c(cc2c1=O)OCO3 the activation was -1.77% (inactive).
For CC1(C(=O)Nc2cccc3c2CCCC3)CCN1C(=O)CCc1ccc(Cl)cc1Cl (stereo unspecified), the activation was 1.71% (inactive).
With N/C(=N\OC(=O)N1c2ccccc2Sc2ccccc21)c1ccc(Br)cc1 the activation was 8.26% (active).
CCc1nc2c(OCc3ccc(F)c(F)c3)cccn2c1N(C)C(=O)c1ccco1 was tested, and the activation was 1.17% (inactive).
In the case of COc1cccc(CN2CCC(C(=O)NC(c3ccc4c(c3)OCO4)c3ccccn3)CC2)c1 (stereo unspecified), the activation is reported as -1.26% (inactive).
With O=C(Nc1nnc(Cc2ccc(Cl)cc2)s1)c1ccncc1 the activation was -0.7% (inactive).
COc1ccc(S(=O)(=O)Nc2ccc3cn[nH]c3c2)cc1[N+](=O)[O-] was tested, and the activation was -0.37% (inactive).
For CCOC(=O)c1c(-c2ccc(C)cc2C)csc1NC(=O)CSc1nnnn1C, the activation was 14.8% (active).
For CNc1cncc(-c2ccc(NS(C)(=O)=O)cc2)n1, the activation was -1.66% (inactive).
In the case of COc1ccc(C(=O)OCC(=O)N2CC(=O)Nc3ccccc32)cc1Br, the activation is reported as 0.65% (inactive).
In the case of COc1cccc(NC(=O)C2(C)CCN2C(=O)CCC2CCCC2)c1 (stereo unspecified), the activation is reported as 2.96% (inactive).
With COc1ccc(S(=O)(=O)N2CCCCC2c2cc(C(=O)NCc3ccc(F)cc3)no2)cc1 (stereo unspecified) the activation was -0.38% (inactive).
With CC(C)c1cc(C(=O)NC2CCCCCC2)c2ccccc2n1 the activation was -0.07% (inactive).
In the case of O=C(COC(=O)c1ccccc1NC(=O)c1ccco1)Nc1ccc2c(c1)OC(F)(F)O2, the activation is reported as 10.1% (active).
With CC(C)OC(=O)c1ccc(NCc2cc(O)ccc2O)cc1Cl the activation was -0.65% (inactive).
For CCN(c1ccccc1)S(=O)(=O)c1ccc(NC(=O)C(C)(C)C)cc1, the activation was -0.35% (inactive).
